Data published in PubChem BioAssay AID624255 (Broad Institute, 2012).
Where “and” joins values, the source holds several entries; their conditions need not be identical. Equal values may be shown once. Hit rate of the full screen: of about 77,000 compounds, about 4,600 (6%) were called active. Roughly 1% stayed inconclusive and do not appear here. Shown is part of a subset that was picked to be rich in actives. Unmarked numbers belong to inactive results.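 Rule for the calls: active = mean inhibition above about 93%, with at least 55% of replicates each passing it (limit read from the data, passing the limit was not always enough); inconclusive = only one of those two conditions holds; inactive = neither condition holds.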

Assay: T. cruzi intracellular proliferation inhibitors, primary screen, cell-based, beta-gal Tulahuen parasites, NIH3T3 host, luminescence (AID 624255)
Details: T. cruzi beta-gal in NIH3T3, GalScreen luminescence, 90 h; at 8.34 µM; hits give high values

Going from `CN1[C@@H]2CN(C(=O)c3ccc(F)cc3)c3ccccc3[C@@H]2[C@@H]1CO` to `O=C(c1cccnc1)N1C[C@H]2[C@@H](c3ccccc31)[C@@H](CO)N2C(=O)Nc1ccccc1F`, the inhibition rises from -2.39% to -1.74%.

Going from `COc1cccc(-c2ccc3n(c2=O)C[C@H]2[C@H](CO)[C@@H](C(=O)N4CCCCC4)N(C)[C@@H]32)c1` to `COc1ccc(-c2ccc3c(c2)[C@H]2[C@H](CCN2C(=O)C2CCOCC2)[C@H](CO)N3C)cc1`, the inhibition falls from 13.1% to 1.27%.

Going from `C[C@@H]1CN([C@@H](C)CO)S(=O)(=O)c2ccc(C#Cc3ccncc3)cc2O[C@@H]1CN(C)S(=O)(=O)c1ccccc1` to `C[C@H]1CN([C@@H](C)CO)S(=O)(=O)c2ccc(C#Cc3ccccc3)cc2O[C@H]1CN(C)S(=O)(=O)c1cn(C)cn1`, the inhibition rises from 11.5% to 27.9%.

First: C[C@@H]1CN([C@H](C)CO)S(=O)(=O)c2ccc(C3=CCCC3)cc2O[C@@H]1CN(C)C(=O)C1CCC1
Second: C[C@@H]1CN([C@H](C)CO)S(=O)(=O)c2ccc(C3=CCCC3)cc2O[C@H]1CN(C)C(=O)c1ccccc1
The inhibition of the first is higher: 52.9% for the first, -0.873% for the second.

Compared with `CC(=O)N(C)C[C@@H]1Oc2cc(-c3cccc(F)c3)ccc2S(=O)(=O)N([C@H](C)CO)C[C@H]1C`, `C[C@@H]1CN([C@@H](C)CO)S(=O)(=O)c2ccc(-c3ccc(F)cc3)cc2O[C@H]1CN(C)C(=O)c1ccccc1F` is higher in inhibition: 31.3% for the first, 84.8% for the second.

Compared with `COc1cccc(S(=O)(=O)N(C)C[C@@H]2Oc3cc(C#CCN(C)C)ccc3S(=O)(=O)N([C@@H](C)CO)C[C@@H]2C)c1`, `COc1cccc(S(=O)(=O)N(C)C[C@H]2Oc3cc(C#CCN(C)C)ccc3S(=O)(=O)N([C@H](C)CO)C[C@H]2C)c1` is lower in inhibition: 91.4% for the first, 75.2% for the second.

First: C[C@H](CO)N1C[C@H](C)[C@H](CN(C)CC2CC2)OCCCC[C@H](C)Oc2ccc(NS(=O)(=O)c3cccs3)cc2C1=O
Second: C[C@@H]1CCCCO[C@H](CN(C)C(=O)c2ccccc2)[C@H](C)CN([C@H](C)CO)C(=O)c2cc(N(C)C)ccc2O1
The inhibition of the first is lower: 38% for the first, 91.3% for the second.

Going from `CN1c2ccc(-c3ccc(F)cc3)cc2[C@@H]2[C@@H](CCN2S(=O)(=O)c2ccc(F)cc2)[C@@H]1CO` to `CN1c2ccc(-c3ccc(C#N)cc3)cc2[C@@H]2[C@@H](CCN2S(=O)(=O)c2cccc(F)c2)[C@@H]1CO`, the inhibition falls from 90.2% to 72.5%.

Compared with `CN1c2ccc(-c3ccc(F)cc3)cc2[C@@H]2[C@@H](CCN2C(=O)c2cccnc2)[C@H]1CO`, `CN1c2ccc(-c3ccccc3)cc2[C@@H]2[C@@H](CCN2C(=O)c2ccccc2)[C@H]1CO` is lower in inhibition: 84% for the first, 62.4% for the second.

Compared with `COCC(=O)N1C[C@@H]2[C@H](c3ccccc31)[C@@H](CO)N2C(=O)C1CC1`, `CN1c2ccc(-c3ccccc3F)cc2[C@H]2[C@H](CCN2C(=O)Cc2ccccn2)[C@H]1CO` is higher in inhibition: 65.2% for the first, 81% for the second.

Compared with `CN1C(=O)c2cc(NC(=O)c3ccccc3)ccc2OC[C@@H]2O[C@H](CC(=O)NCC3CC3)CC[C@@H]21`, `CCCNC(=O)C[C@@H]1CC[C@H]2[C@H](COc3ccc(NC(=O)c4ccc(Cl)cc4)cc3C(=O)N2C)O1` is higher in inhibition: -30.4% for the first, 29.6% for the second.

First: C[C@H]1CN([C@@H](C)CO)C(=O)c2c(c3ccccc3n2C)-c2ccccc2CO[C@H]1CN(C)S(=O)(=O)c1ccc(C#N)cc1
Second: C[C@H]1CN([C@@H](C)CO)C(=O)Cc2cc(NC(=O)Cc3cn(C)c4ccccc34)ccc2O[C@H]1CN(C)Cc1ccccc1
The inhibition of the first is lower: 29.4% for the first, 83.1% for the second.

Compared with `COc1cccc(NC(=O)N[C@@H]2CC[C@H](CC(=O)NCc3ccccn3)O[C@H]2CO)c1`, `COc1ccc(NC(=O)N[C@H]2C=C[C@H](CC(=O)NCc3ccccn3)O[C@H]2CO)cc1` is higher in inhibition: -39.2% for the first, -16.1% for the second.

Going from `CO[C@@H]1CN(C)C(=O)c2cc(NS(=O)(=O)c3cn(C)cn3)ccc2OC[C@@H](C)NC[C@H]1C` to `COc1ccc(S(=O)(=O)Nc2ccc3c(c2)C(=O)N(C)C[C@@H](OC)[C@H](C)CN(C(=O)NC(C)C)[C@H](C)CO3)cc1`, the inhibition falls from -12.5% to -70.7%.

Going from `Cc1ccccc1S(=O)(=O)N[C@H]1CC[C@@H](CCn2cc(Cc3ccccc3)nn2)O[C@H]1CO` to `CN1c2ccc(-c3ccccc3)cc2[C@@H]2[C@@H](CCN2C(=O)c2ccccc2F)[C@@H]1CO`, the inhibition rises from -21.8% to 83.7%.

Going from `CCC(=O)N1CC[C@H]2[C@@H]1c1cc(-c3ccc(C#N)cc3)ccc1N(C)[C@H]2CO` to `COc1cccc(NC(=O)N2CC[C@@H]3[C@@H](CO)N(C)c4ccc(-c5cccc(F)c5)cc4[C@@H]32)c1`, the inhibition falls from 58.1% to 30.5%.

Compared with `Cc1noc(C)c1NC(=O)Nc1ccc2c(c1)C(=O)N([C@H](C)CO)C[C@@H](C)[C@H](CN(C)S(=O)(=O)c1ccc(Cl)cc1)OCCCC[C@H](C)O2`, `C[C@@H]1CN([C@@H](C)CO)C(=O)c2cc(NC(=O)C3CCCCC3)ccc2O[C@@H](C)CCCCO[C@H]1CN(C)C(=O)CCC(F)(F)F` is lower in inhibition: 53.3% for the first, 29.9% for the second.

First: COCCNC(=O)C[C@H]1CC[C@H]2[C@H](COc3ccc(NC(=O)C4CCOCC4)cc3C(=O)N2C)O1
Second: O=C(C[C@H]1CC[C@H]2[C@@H](COC[C@H](O)CN2C(=O)c2ccncc2)O1)NCc1cc(F)cc(F)c1
The inhibition of the first is lower: 17.3% for the first, 43.6% for the second.

Compared with `COCC(=O)Nc1ccc2c(c1)OC[C@@H](C)N(Cc1cocn1)C[C@@H](C)[C@@H](OC)CN(C)C2=O`, `COCC(=O)Nc1ccc2c(c1)[C@H]1C[C@H](CC(=O)NCc3ccc(OC)cc3)O[C@@H](CO)[C@H]1O2` is higher in inhibition: -2.18% for the first, 4.09% for the second.

Compared with `C[C@@H]1CN([C@H](C)CO)C(=O)Cc2cc(NC(=O)Nc3ccc(C(F)(F)F)cc3)ccc2O[C@H]1CN(C)Cc1ccc(-c2ccccc2)cc1`, `C[C@@H]1CN([C@H](C)CO)C(=O)Cc2cc(NC(=O)Nc3ccccc3)ccc2O[C@@H]1CN(C)Cc1ccc(C(F)(F)F)cc1` is higher in inhibition: 67.4% for the first, 86.5% for the second.

First: COc1ccc(CN(C)C[C@H]2Oc3ccc(NC(=O)Cc4ccccc4)cc3CC(=O)N([C@@H](C)CO)C[C@@H]2C)cc1
Second: C[C@@H]1CN([C@@H](C)CO)C(=O)Cc2cc(NC(=O)Cc3ccccc3)ccc2O[C@@H]1CN(C)Cc1ccc(Oc2ccccc2)cc1
The inhibition of the first is higher: 74% for the first, 12.2% for the second.

Going from `C[C@@H]1CN([C@H](C)CO)C(=O)Cc2cc(NC(=O)Cc3cn(C)c4ccccc34)ccc2O[C@@H]1CN(C)Cc1ccc(C(F)(F)F)cc1` to `C[C@H]1CN([C@@H](C)CO)C(=O)Cc2cc(NS(=O)(=O)c3ccccc3)ccc2O[C@H]1CN(C)Cc1ccc(C(=O)Nc2ccccc2N)cc1`, the inhibition falls from 89.6% to 48%.

Going from `C[C@H]1CN([C@@H](C)CO)C(=O)Cc2cc(NS(=O)(=O)c3ccccc3)ccc2O[C@@H]1CN(C)Cc1ccc(C(=O)Nc2ccccc2N)cc1` to `C[C@@H]1CN([C@@H](C)CO)S(=O)(=O)c2ccc(-c3cncnc3)cc2O[C@@H]1CN(C)C(=O)C1CC1`, the inhibition falls from 21.9% to 21.1%.

For `C[C@H]1CN([C@@H](C)CO)S(=O)(=O)c2ccc(C#Cc3cccc(F)c3)cc2O[C@@H]1CN(C)S(=O)(=O)c1cn(C)cn1`, the inhibition was 102% (active).
For `C[C@@H]1CN([C@@H](C)CO)S(=O)(=O)c2ccc(-c3cccc(F)c3)cc2O[C@@H]1CN(C)S(=O)(=O)c1ccccc1`, the inhibition was 117% (active).
In the case of `C[C@@H]1CN([C@@H](C)CO)S(=O)(=O)c2ccc(C#Cc3cccc(F)c3)cc2O[C@H]1CN(C)S(=O)(=O)c1cn(C)cn1`, the inhibition is reported as 61.3% and -15.4%.
For `C[C@H](CO)N1C[C@H](C)[C@@H](CN(C)S(=O)(=O)c2ccc(F)cc2)Oc2cc(C3=CCCC3)ccc2S1(=O)=O`, the inhibition was 114% (active).
In the case of `CC(C)CC#Cc1ccc2c(c1)O[C@H](CN(C)S(=O)(=O)c1cccc(F)c1)[C@@H](C)CN([C@@H](C)CO)S2(=O)=O`, the inhibition is reported as 119% (active).
With `C[C@H]1CN([C@@H](C)CO)S(=O)(=O)c2ccc(-c3cccc(F)c3)cc2O[C@@H]1CN(C)C` the inhibition was -32.3% and -49.6%.
In the case of `C[C@@H]1CN([C@H](C)CO)S(=O)(=O)c2ccc(-c3cccc(F)c3)cc2O[C@H]1CN(C)S(=O)(=O)c1ccc(F)cc1`, the inhibition is reported as 118% (active).
With `CCC(=O)N1CC[C@@H]2[C@@H](CO)N(C)c3ccc(-c4cccc(OC)c4)cc3[C@@H]21` the inhibition was 104% (active).
For `COc1ccc(-c2ccc3c(c2)[C@@H]2[C@@H](CCN2C(=O)Cc2ccccn2)[C@H](CO)N3C)cc1`, the inhibition was 90.9% (active).
With `CN1c2ccc(-c3ccccc3)cc2[C@@H]2[C@@H](CCN2C(=O)c2ccncc2)[C@@H]1CO` the inhibition was 103% (active).
With `C[C@@H]1CN([C@@H](C)CO)C(=O)Cc2cc(NC(=O)C3CCCCC3)ccc2O[C@@H]1CN(C)Cc1ccc(C(=O)Nc2ccccc2N)cc1` the inhibition was 103% (active).
With `C[C@H]1CN([C@@H](C)CO)C(=O)Cc2cc(NC(=O)Cc3cn(C)c4ccccc34)ccc2O[C@@H]1CN(C)Cc1ccc(C(F)(F)F)cc1` the inhibition was 103% (active).
With `C[C@H](CO)N1C[C@H](C)[C@H](CN(C)Cc2ccc(-c3ccccc3)cc2)Oc2ccc(NC(=O)Nc3ccc(F)cc3)cc2CC1=O` the inhibition was 100% (active).
For `C[C@@H]1CN([C@H](C)CO)C(=O)Cc2cc(NC(=O)Cc3ccccc3)ccc2O[C@H]1CN(C)Cc1ccc(Oc2ccccc2)cc1`, the inhibition was 99.8% (active).
